Consider ten compounds from PubChem BioAssay (Tox21).

Molecules are shown by their SMILES. Where “and” joins values, the source holds several entries; their conditions need not be identical. Identical values can stand only once. Inconclusive results are not listed. Some structures have more than one record in an assay (separate samples or runs), and their calls can disagree. Calls of active or inactive are those of the source. Unless noted, the call rests on the fitted dose curve; in most records, active means well fitted curve in the direction sought with a large enough effect in the repeat runs; inconclusive means weak or mixed curves; inactive means no such curve, though single readings can be large; an effect the other way counts as inactive or inconclusive.

Test [1] is described as follows: qHTS assay to identify small molecule agonists of the vitamin D receptor (VDR) signaling pathway - cell viability counter screen (AID 743224). Further: series mostly up to about 63 µM; nearly all actives have a fitted effect of over 50% in size. In outline:
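Counter screen run in the same wells as the VDR-bla reporter assay: CellTiter-Glo luminescence, 30 min at room temperature, after 16 h compound treatment at 37C of cells pre-plated for 4 h.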
On the technique in general: Quantitative high-throughput screening tests each substance at several concentrations.

The nature of test [2]: qHTS assay to identify small molecule antagonists of the vitamin D receptor (VDR) signaling pathway - cell viability counter screen (AID 743225). Further: nearly all actives have a fitted effect of over 50% in size. Put shortly:
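Viability counter screen run in the same wells as the beta-lactamase reporter assay: HEK 293T VDR-UAS-bla cells, 16 h compound exposure at 37C with 3 nM (final) 1-alpha,25-dihydroxyvitamin D3. CellTiter-Glo luminescence, 30 min, room temperature.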

The nature of test [3]: qHTS assay to identify small molecule agonists of the NFkB signaling pathway - cell viability counter screen (AID 1159515; calls by dose curve; further: series mostly up to about 61 µM; nearly all actives have a fitted effect of over 55% in size). In outline: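 Read by CellTiter-Glo luminescence (30 min, room temperature) in the wells also used for the beta-lactamase FRET read. ME-180 NFkB-bla cells at 2,000 per well were plated overnight, then exposed to compound for 5 hr at 37 C.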
Test [4] is described as follows: qHTS assay to identify small molecule agonists of the endoplasmic reticulum stress response signaling pathway (AID 1159516; active means well fitted activation curve with a large enough effect in the signal ratio in the repeat runs, not every such curve was filed as active; the % refers to the signal ratio). Put shortly: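 Ratiometric FRET readout (405 nm excitation; 460 and 530 nm emission) of a beta-lactamase gene driven by the ER stress response element, after 2 hr substrate loading. HeLa ESRE-bla cells were seeded overnight and treated with compounds for only 5 hr at 37 C.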

The nature of test [5]: qHTS assay to identify small molecule agonists of the endoplasmic reticulum stress response signaling pathway - cell viability counter screen (AID 1159517; calls by dose curve; further: series mostly up to about 61 µM; nearly all actives have a fitted effect of over 50% in size). In outline: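 After overnight attachment, ESRE-bla HeLa cells were treated with Tox21 library compounds for 5 hr. CellTiter-Glo luminescence, read 30 min post-addition at room temperature, reported viability.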
The nature of test [6]: qHTS assay to identify small molecule antagonists of the retinoid-related orphan receptor gamma (ROR-gamma) signaling pathway - cell viability counter screen (AID 1159520). Further: nearly all actives have a fitted effect of over 50% in size. In outline: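 Cytotoxicity was read from cellular ATP (CellTiter-Glo luminescence) after 16 hr at 37 C with 1 uM doxycycline induction. The inducer was added 2 hr after compound transfer to Tet-on ROR gamma CHO cells.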

For test [7], the target named is Nuclear receptor ROR-gamma (Homo sapiens) (UniProt P51449). As to the kind of experiment: qHTS assay to identify small molecule antagonists of the retinoid-related orphan receptor gamma (ROR-gamma) signaling pathway (AID 1159521). In outline:
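Luminescence readout (ONE-Glo, 30 min RT) after 16 h doxycycline induction; loss of signal scored as antagonism. CHO cells with TET-inducible RORγ and RORE-LUC reporter; compounds added 2 h before 1 uM final doxycycline.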

A short description of test [8]: qHTS assay to identify small molecule agonists of the AP-1 signaling pathway - cell viability counter screen (AID 1159525; calls by dose curve; further: nearly all actives have a fitted effect of over 55% in size). Put shortly: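 Intracellular ATP by Cell Titer Glo luminescence (30 min, RT) in the same ME-180 AP-1-bla wells after the 5 h compound exposure at 37 °C. Normalised to tetra n-octyl ammonium bromide and DMSO controls.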
Test [9] in a line: qHTS assay to identify small molecule agonists of the AP-1 signaling pathway (AID 1159526; calls by dose curve).
Test [10] in a line: qHTS assay to identify small molecule agonists of the RXR signaling pathway - cell viability counter screen (AID 1159529). Put shortly: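 Luminescence from CellTiter-Glo (30 min, RT) measured viability in the same wells as the beta-lactamase reporter readout. Cells: GeneBLAzer RXR-alpha HEK 293T, 2% charcoal-stripped FBS. Compound exposure 16 hr, 37 C.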
Test [11] is described as follows: qHTS assay to identify small molecule antagonists of the retinoid acid receptor (RAR) signaling pathway - cell viability counter screen (AID 1159551). Further: nearly all actives have a fitted effect of over 35% in size. Put shortly:
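Cytotoxicity counter screen: ATP content quantified by CellTiter-Glo luminescence in C3RL4 cells treated 6 hr at 37 C with compound and retinol (1 uM final). Cells plated at 1,000/well and cultured overnight before dosing.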

The nature of test [12]: qHTS assay to identify small molecule antagonists of the retinoic acid receptor (RAR) signaling pathway (AID 1159552; further: nearly all actives have a fitted effect of over 50% in size). In outline:
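Luminescence from a RARE luciferase reporter in C3RL4 cells served as read-out. Cells received compounds together with 1 uM final retinol and incubated 6 hr at 37 C before detection reagent was added for 30 min at room temperature.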

Test [13] in a line: qHTS assay to identify small molecule agonists of the retinoic acid receptor (RAR) signaling pathway (AID 1159553). Put shortly:
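Luminescence was measured 30 min after luciferase reagent addition at room temperature. Before that, C3RL4 reporter cells (1,000 per well, plated overnight) were treated with compound for 6 hr at 37 C and 5% CO2.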

Test [14] in a line: qHTS assay to identify small molecule antagonists of the estrogen related receptor (ERR) signaling pathway - cell viability counter screen (AID 1224818).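 Further: series mostly up to about 46 µM; viability measured after 17.5 h of compound exposure.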 In outline:
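Cytotoxicity counter screen: fluorescence from CellTiter-Fluor, added after 17.5 h compound exposure at 37 C and read 30 min later. ERR cell line seeded at 2,000 cells/well, preincubated 6 h before dosing.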

The nature of test [15]: qHTS assay to identify small molecule antagonists of the estrogen related receptor signaling pathway with the pleiotropic PPARgamma coactivator (PGC) cell viability counter screen (AID 1224822; further: series mostly up to about 46 µM). In outline:
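Viability counter-screen read by fluorescence intensity after 30 min with CellTiter-Fluor at 37 C; PGC/ERR reporter cells were exposed to compounds for 17.5 h at 37 C following a 6 h preincubation.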

Test [16] concerns the target Retinoic acid receptor RXR-alpha (Homo sapiens) (UniProt P19793). The test is described as follows: qHTS assay to identify small molecule agonists of the RXR signaling pathway (AID 1159527; calls by dose curve; further: nearly all actives have a fitted effect of over 35% in size; further: potency means the concentration at half of the fitted maximal effect). Put shortly:
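Agonist mode; 9-cis retinoic acid positive control. HEK 293T UAS-bla reporter cells, 2% charcoal-stripped FBS, 16 hr compound exposure at 37 C/5% CO2. LiveBLAzer B/G FRET substrate 2 hr RT; ex 405, em 460/530 nm.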

Chain of Retinoic acid receptor RXR-alpha (Homo sapiens) (P19793 whole entry, looked up): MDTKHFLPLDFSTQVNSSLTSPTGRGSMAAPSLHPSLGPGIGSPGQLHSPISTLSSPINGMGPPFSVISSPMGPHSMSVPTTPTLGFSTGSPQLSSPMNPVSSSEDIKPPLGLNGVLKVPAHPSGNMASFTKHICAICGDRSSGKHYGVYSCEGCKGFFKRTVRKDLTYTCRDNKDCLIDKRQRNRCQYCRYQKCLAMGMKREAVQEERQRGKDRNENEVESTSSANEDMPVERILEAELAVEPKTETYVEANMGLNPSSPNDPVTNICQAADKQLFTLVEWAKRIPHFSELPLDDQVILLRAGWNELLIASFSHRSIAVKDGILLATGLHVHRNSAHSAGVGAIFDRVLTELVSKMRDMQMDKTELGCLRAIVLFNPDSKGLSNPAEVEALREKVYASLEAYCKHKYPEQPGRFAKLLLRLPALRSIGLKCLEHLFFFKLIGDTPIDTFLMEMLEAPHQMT

For `O=C(O)C(O)C(O)C(=O)O` (stereo not given), the Potency entry in [1], in test [2], in [3], in test [4], in [5] and in test [6] was “inactive” in each case. Besides, the Potency entry in [7], in test [8], in test [9], in [10] and in test [11] was “inactive” throughout.
Turning to `O=C(O)CCCOc1ccc(Cl)cc1Cl`, the Potency entry in [1], in test [2], in test [3], in [4], in test [5] and in [6] was “inactive” in each case. Besides, the Potency entry in test [7], in test [9], in test [10], in [11], in [12] and in test [13] was “inactive” each time. The outcome in test [14] and in test [15] was inactive.
`Clc1ccc(Cl)c(Cl)c1`: the Potency entry in [1], in test [3], in test [4], in test [5], in test [6] and in [7] was “inactive” throughout. Moreover, the Potency result in [9], in [10], in test [11] and in test [12] was “inactive” in each case. Besides, the Potency entry in test [16] was “inactive and 12.3 µM (active)”.
Consider `CC(C)(C)OOC(C)(C)CCC(C)(C)OOC(C)(C)C`, for which the Potency entry in test [3], in test [4], in test [5], in [6], in test [8] and in test [9] was “inactive” in each case. The Potency result in [16], in [10], in test [11], in test [12] and in test [13] was “inactive” in each case.
For the compound `C[N+]1(CCF)[C@@H]2CC[C@H]1CC(OC(=O)C(O)(c1ccccc1)c1ccccc1)C2` (stereo not given in full), the Potency result in test [1], in [2], in test [3], in test [4], in test [5] and in test [6] was “inactive” in each case. Moreover, the Potency entry in test [7], in test [8], in [9], in test [10] and in test [11] was “inactive” throughout.
In the case of `O=S(=O)(Cl)Cl`, the Potency entry in [2], in test [3], in [4], in test [5], in [6] and in [8] was “inactive” in each case. In addition, the Potency result in [9], in [16], in test [10], in test [11], in [12] and in test [13] was “inactive” each time.
For `CCCC[N+]1(C)[C@@H]2CC(OC(=O)[C@H](CO)c3ccccc3)C[C@H]1[C@@H]1O[C@@H]12` (stereo not given in full), the Potency result in [1], in test [2], in test [3], in [4], in test [5] and in test [6] was “inactive” in each case. The Potency result in [7], in test [9], in test [16], in [10] and in test [11] was “inactive” throughout.
For `FC(Cl)(Cl)C(F)(Cl)Cl`, the Potency entry in test [1], in test [2], in [3], in [4], in test [5] and in [6] was “inactive” in each case. Also, the Potency result in [7], in [9], in test [16], in [10], in test [11] and in test [12] was “inactive” in each case.
`CCNC(=O)NC(=O)/C(C#N)=N/OC`: the Potency result in test [1], in test [2], in test [3], in [4], in [5] and in test [6] was “inactive” in each case. For the same compound, the Potency entry in test [7], in test [8], in test [9], in test [10] and in test [11] was “inactive” in each case.
In the case of `O=C(O)c1ccc(=O)[nH]c1`, the Potency entry in [1], in test [2], in [3], in [4], in test [5] and in test [6] was “inactive” throughout. Besides, the Potency entry in test [7], in test [8], in test [9], in test [10] and in test [11] was “inactive” each time.
